Compounds with a hit are over-represented: about 19% of the library has one in this group of screens.
IL1B secr inh – inflammasome signaling inhibition, IL-1 beta readout; THP-1 LPS/ATP IL-1B secretion, AlphaLISA, 16 h; stronger effect = lower value; activity change, % at 57.5 µM; 360,000 tested, 4.7% active; in the data active = activity change below about -50%; inconclusive = mostly about -30% to -49%
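Secreted IL-1B measured by AlphaLISA bead assay after 16 h compound exposure of THP-1 cells; compounds (final up to 57.5 uM) added 1 h before LPS (250 ng/mL) and ATP (1.25 mM) stimulation; lower signal means less secretion.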
HepG2 viability – counter-screen for TGF-b inhibitors: cytotoxicity in HepG2 cells. HepG2 CAGA-GFP viability, ATP luminescence, 18 h. AID 588856. Potency, µM (doses to about 46.1 µM), actives largely listed as cytotoxic. 410,000 tested, 0.76% active
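HepG2 CAGA-GFP cells (1000/well, DMEM with 1% FBS) received compound, then TGF-beta at 500 pg/mL final, and were incubated 18 hours at 37 degrees C. Viability was read by CellTiter-Glo luminescence. Media-only wells were set as complete cell-killing and DMSO as no toxicity.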
TDP1 cell CPT – growth inhibition of DT40 Tdp1-/-;hTDP1 cells with camptothecin (screen for TDP1 inhibitors). chicken DT40 Tdp1-/-;hTDP1 cells + 20 nM CPT, ATP luminescence, 48 h. Potency, µM (series often up to 46.2 µM), actives largely listed as inhibitors. 420,000 tested, 12% active; also: nearly all actives have a fitted effect of over 55% in size
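Cell growth measured by CellTiter-Glo luminescence after a minimum 48 h, 37 C compound exposure with 20 nM CPT in Tdp1-knockout DT40 cells stably expressing hTDP1, seeded 400/well; qHTS titration format.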
TGFb SMAD3 inh – TGF-b pathway inhibition; HepG2 CAGA-GFP TGF-b/SMAD3 reporter, GFP fluorescence, 18 h; TGF-beta stimulated, 500 pg/mL final; 410,000 tested, 1.2% active; AID 588855; Potency, µM (doses to about 46.1 µM), usual class: inhibitors; also: nearly all actives have a fitted effect of over 65% in size
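Using HEPG2 CAGA-GFP reporter cells at 1000 cells/well, we pinned test compounds, stimulated with recombinant TGF-beta (500 pg/mL final) and measured total well GFP after 18 h.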
DT40 TDP1 no CPT – qHTS for Inhibitors of human tyrosyl-DNA phosphodiesterase 1 (TDP1): qHTS in cells in absence of CPT; DT40 Tdp1-/- hTDP1 cells, no CPT, ATP luminescence, 48 h; Potency, µM (highest dose often 46.2 µM), most hits filed as inhibitors; 420,000 tested, 15% active; also: nearly all actives have a fitted effect of over 55% in size
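Chicken DT40 Tdp1-/- cells stably complemented with human TDP1 were seeded at 400 cells/well with DMSO in place of 20 nM camptothecin. After compound pinning, cells grew at least 48 hr at 37 °C; viability read by CellTiter-Glo luminescence.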
S-ASM inh – inhibitors of human secretory acid sphingomyelinase | Potency, µM (titrated, usually from 57.5 µM), actives largely listed as inhibitors | P17405 | 340,000 tested, 0.006% active | placental ASM, HMU-PC fluorogenic substrate, 60 min
Target sequence (P17405 47-631 limits assumed): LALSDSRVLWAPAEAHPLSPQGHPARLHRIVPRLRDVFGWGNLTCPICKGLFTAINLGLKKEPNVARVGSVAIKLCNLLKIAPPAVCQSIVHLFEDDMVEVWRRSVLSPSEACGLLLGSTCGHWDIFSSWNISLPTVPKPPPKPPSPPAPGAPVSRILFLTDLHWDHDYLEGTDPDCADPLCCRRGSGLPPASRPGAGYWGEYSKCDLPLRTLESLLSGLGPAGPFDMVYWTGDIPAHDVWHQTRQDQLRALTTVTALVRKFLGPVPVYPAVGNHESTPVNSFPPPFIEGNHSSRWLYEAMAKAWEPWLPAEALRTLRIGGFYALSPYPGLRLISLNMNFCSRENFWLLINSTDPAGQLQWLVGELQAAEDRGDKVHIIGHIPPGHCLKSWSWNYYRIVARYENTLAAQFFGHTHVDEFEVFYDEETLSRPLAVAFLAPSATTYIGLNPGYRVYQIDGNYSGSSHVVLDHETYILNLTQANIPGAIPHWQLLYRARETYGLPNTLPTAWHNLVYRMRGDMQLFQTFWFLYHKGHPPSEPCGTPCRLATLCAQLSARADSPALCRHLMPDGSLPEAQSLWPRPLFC
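Human placenta-derived ASM preincubated with compound 10 min at room temperature, then reacted with 9 uM (final) fluorogenic HMU-PC substrate for 60 min at 37 C. Stop solution raises pH to 10; fluorescence read at Ex 386/Em 447 nm.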
Of the large screens only hits and unclear results are named; the others gave an inactive call. Unless noted, calls follow the shape of the dose curve; as a rule, active = well fitted curve in the direction sought with a large enough effect; inconclusive = small, poorly fitted or top-dose-only effect, or another doubt; inactive = no such curve, though single readings can be large; an effect the other way counts as inactive or inconclusive.

COc1ccccc1CNCc1cc(Br)ccc1OC	IL1B secr inh inconclusive, TDP1 cell CPT inconclusive, TGFb SMAD3 inh inconclusive, DT40 TDP1 no CPT 16µM
CCCN(CCC)S(=O)(=O)c1ccc(Cl)c(OC)c1	TDP1 cell CPT inconclusive, DT40 TDP1 no CPT 13µM
COc1ccc(C)cc1S(=O)(=O)Nc1ccc(F)cc1	none
Cc1cc(Br)ccc1NC(=O)CN(C)C(=O)CNC(=O)Cc1ccccc1	TDP1 cell CPT inconclusive, DT40 TDP1 no CPT inconclusive
O=C(NCC(=O)N1CCN(c2ccccc2O)CC1)c1ccccc1	none
O=C(NC(=S)NC1CCSC1=O)c1cccs1 (stereo not given)	DT40 TDP1 no CPT 29.1µM
CC(=O)OC[C@@H]1CN(Cc2ccccc2)C[C@H](n2cnc3c(Nc4ccccc4)ncnc32)O1	HepG2 viability 15.8µM, TDP1 cell CPT inconclusive, DT40 TDP1 no CPT inconclusive (no result: S-ASM inh)
COc1ccc(-n2c(C)cc(C3=NNC(=NC4CC4)SC3)c2C)cc1	IL1B secr inh inconclusive, TDP1 cell CPT inconclusive, TGFb SMAD3 inh inconclusive, DT40 TDP1 no CPT 23µM
CC1(C)Cc2cccc(OCC(=O)N3CCN(c4ccccc4F)CC3)c2O1	TDP1 cell CPT inconclusive, DT40 TDP1 no CPT inconclusive
O=C(NCC(c1ccco1)N1CCCC1)c1cc2cc(Cl)ccc2o1 (stereo not given)	TDP1 cell CPT 18µM, DT40 TDP1 no CPT inconclusive
CC(C)C[C@@H](CN1CCCC1CN1C(=S)NC[C@@H]1Cc1ccccc1)N1C[C@H](Cc2ccc(O)cc2)N(CCc2ccccc2)C1=S (stereo not given in full)	TDP1 cell CPT 18µM, DT40 TDP1 no CPT inconclusive (no result: HepG2 viability, TGFb SMAD3 inh, S-ASM inh)
COc1ccc(S(=O)(=O)N2c3cc(Cl)ccc3Oc3nc4ccccc4nc32)cc1	TDP1 cell CPT 0.73µM, DT40 TDP1 no CPT 1.6µM
CCOC(=O)N1c2ccccc2Sc2ccccc21	TGFb SMAD3 inh inconclusive, DT40 TDP1 no CPT inconclusive
CCC1(CC)C(=O)C(C)(C)C(=O)OC1c1cccs1 (stereo not given)	TDP1 cell CPT inconclusive, TGFb SMAD3 inh inconclusive, DT40 TDP1 no CPT 21µM
Cc1ccc(S(=O)(=O)N2[C@@H](c3cccc(C)c3)C(C(=O)O)=C[C@H]2CC2CCCC2)cc1	none
CCN(CC)S(=O)(=O)c1ccc(OCCNS(C)(=O)=O)cc1	TDP1 cell CPT 6.51µM, DT40 TDP1 no CPT 16.4µM
O=c1oc(-c2ccccc2NS(=O)(=O)c2ccc3ccccc3c2)nc2ccccc12	TGFb SMAD3 inh inconclusive
Cc1cc(C)c2nc(SCC(=O)NNC(=O)c3ccco3)c(C)cc2c1	DT40 TDP1 no CPT inconclusive
O=C(CSc1ncc2c(n1)-c1ccccc1N(Cc1ccc(F)cc1)S2(=O)=O)c1ccc(Br)cc1	DT40 TDP1 no CPT inconclusive (no result: IL1B secr inh, S-ASM inh)
CCN1C(=O)/C(=C\C=C\c2ccccc2[N+](=O)[O-])SC1=S	TDP1 cell CPT 25.9µM, DT40 TDP1 no CPT 11.6µM
N#Cc1nc(COc2ccccc2F)oc1NCCc1ccccc1	IL1B secr inh -77
O=C(COc1cc(F)ccc1[N+](=O)[O-])Nc1ccc(N2CCOCC2)cc1	none
O=C(Nc1ccccc1)N1CCN(c2nc(-c3ccccc3)ns2)CC1	TDP1 cell CPT 23µM, TGFb SMAD3 inh inconclusive, DT40 TDP1 no CPT 16µM
CC(=O)Nc1nc2ccccc2n1CCOc1ccccc1Cl	TDP1 cell CPT inconclusive, DT40 TDP1 no CPT 15µM
CC(C)Cn1cc(F)c(=O)n(CC(C)C)c1=O	none
Cc1cccc(CC(=O)Nc2c(C(=O)Nc3cccc(F)c3)oc3ccccc23)c1	TDP1 cell CPT inconclusive, DT40 TDP1 no CPT inconclusive (no result: IL1B secr inh, S-ASM inh)
O=C(CCCc1nc(-c2ccc(Cl)cc2)no1)NC1CCCC1	TDP1 cell CPT 8.2µM, TGFb SMAD3 inh inconclusive, DT40 TDP1 no CPT 8.2µM
COc1ccc([C@H]2CC(=O)C=C(c3cc(C)ccc3F)C2)cc1	DT40 TDP1 no CPT inconclusive
Cn1cc(Br)c(-c2cccc(N3C(=O)CCCC3=O)c2)n1	none
COc1cccc(NC(=O)c2oc3ccccc3c2NC(C)=O)c1	none
O=C(C1CCN(S(=O)(=O)c2cccs2)CC1)N(c1ccccn1)C1CCCCC1	TDP1 cell CPT inconclusive, DT40 TDP1 no CPT inconclusive
O=C(CNCC1CCCCC1)Nc1ccccc1N1CCCCC1	TDP1 cell CPT inconclusive, TGFb SMAD3 inh inconclusive, DT40 TDP1 no CPT inconclusive
COC(=O)N1C(=O)[C@](c2ccc(Cl)cc2)(C(C)C)N1C(=O)OC	HepG2 viability 15.8µM, TDP1 cell CPT 13µM, TGFb SMAD3 inh inconclusive, DT40 TDP1 no CPT 23.1µM (no result: IL1B secr inh)
COc1ccc(/C=C(\C#N)C(=O)NCc2cccs2)cc1OC	IL1B secr inh inconclusive, TGFb SMAD3 inh inconclusive, DT40 TDP1 no CPT inconclusive
Cc1cccc(CN2CCC(C(N)=O)CC2)c1	none
COc1ccc(Br)cc1CNC(C)c1ccccc1 (stereo not given)	IL1B secr inh inconclusive, TDP1 cell CPT inconclusive, DT40 TDP1 no CPT 29µM
CCOC(=O)c1c(C)n(-c2ccc(C)cc2)c2ccc(OCC(O)CNCC3CCCO3)cc12 (stereo not given)	IL1B secr inh -54.1, TDP1 cell CPT 16.4µM, TGFb SMAD3 inh inconclusive, DT40 TDP1 no CPT 18.4µM, S-ASM inh inconclusive
Cc1cc(NS(=O)(=O)c2ccc(NC(=O)COc3ccc(Cl)c(C)c3)cc2)no1	none
Cc1c(C(=O)NCC2(N3CCCCC3)CCCC2)cnn1-c1nccc(-c2ccccc2F)n1	none (no result: IL1B secr inh, HepG2 viability, TGFb SMAD3 inh, S-ASM inh)
CCn1c(C)nc2cc(C(=O)N/N=C/c3ccccc3)ccc21	none
O=C1C=C(N2CCCCC2)c2ccccc2C1=O	IL1B secr inh -97, TDP1 cell CPT 3.7µM, TGFb SMAD3 inh 2.8µM, DT40 TDP1 no CPT 6.5µM
